# Results as given in PubChem BioAssay AID504466 (National Center for Advancing Translational Sciences (NCATS), 2011).
# In all, about 330,000 compounds went through this assay and about 4,200 (1.3%) were called active. Roughly 6% stayed inconclusive and do not appear here. Only a selection was taken, and actives are over-represented in it overall. A number with no mark means an inactive call. The call rests on the fitted dose curve; in most records, active means well fitted activation curve with a large enough effect; inconclusive means small, poorly fitted or top-dose-only effect; inactive means no such curve, though single readings can be large or run the other way.
# Experiment: qHTS screen for small molecules that induce genotoxicity in human embryonic kidney (HEK293T) cells expressing luciferase-tagged ELG1; further: nearly all actives have a fitted effect of over 60% in size; on activity change, positive = activation: % of control where 0% means no effect
# Conditions: HEK293T ELG1-luciferase reporter, luminescence, 16 h; series mostly up to 46 µM; activity change, positive = activation: at the top concentration
# Procedure, shortened: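 After overnight (16 hr) compound treatment at 37 °C, ELG1-luciferase HEK293T cells were lysed with ONE-Glo; luminescence quantified 30 min later at room temperature.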
# Potency means the concentration at half of the fitted maximal effect.
Structure (SMILES),"activity change, positive = activation",Potency
Clc1ccccc1SCc1nc2ccccc2[nH]1,15%,
O=C1CSc2ccc(C(=O)NCc3ccccn3)cc2N1,6.33%,
Cc1c(NC(=O)CN(C)CC(=O)Nc2ccc(F)c(F)c2F)c(=O)n(-c2ccccc2)n1C,0.0923%,
Cc1cccc2c(=O)n3c(nc12)CCCCC3,-4.76%,
C/C(=N\Nc1ncc(Cl)cc1Cl)c1cccs1,,5.17 µM (active)
Cc1ccc(-c2cn(S(=O)(=O)c3cccc([N+](=O)[O-])c3)nc2N)cc1,-4.12%,
CC[C@@H]1CCCCc2ccccc2[C@@H](C(=O)C[C@H](O)CC(C)=O)OC1=O,0.282%,
Cc1ccccc1NC(=O)CSC(=O)c1ccccc1,-4.93%,
O=C(Nc1cc(C(F)(F)F)ccc1Cl)c1cc(C2CC2)on1,-1.5%,
O=C(c1cc(-c2ccc(F)cc2)on1)N1CCN(c2ccc(F)cc2)CC1,1.19%,
COc1ccc(S(=O)(=O)N2CCCCCC2)cc1NC(=O)Cc1ccc(OC)c(OC)c1,-1.59%,
C(=N/N1CCN(c2ccccc2)CC1)/c1cccs1,,14.6 µM (active)
C/C(=N\Nc1ccc(S(N)(=O)=O)cc1[N+](=O)[O-])c1cccs1,13.8%,
Clc1cccc(N=C2NN=C(c3ccc4c(c3)OCCO4)CS2)c1,,2.31 µM (active)
COC(=O)c1c(NC(C)=O)sc(C(=O)Nc2ccccc2OC)c1C,0.157%,
Cc1ccc(S(=O)(=O)N2[C@@H](c3ccc(Br)cc3)C(C(=O)O)=C[C@H]2CC2CCCC2)cc1,0.375%,
C=CC[C@@H](CC(=O)N[C@@H](CO)Cc1ccccc1)C(=O)N[C@H](COC(=O)[C@H](CC=C)CC(=O)OC(C)(C)C)Cc1ccccc1,10.3%,
O=C(CSc1ccc([N+](=O)[O-])cn1)Nc1ccc(N2CCOCC2)cc1,-1.03%,
COc1ccc2oc(=O)c(C(=O)N3CCCc4ccccc43)cc2c1,-9.84%,
CCOC(=O)N1CCC(NC(=O)c2cnn3ccccc23)CC1,-1.21%,
CC(=O)c1ccc2c(ccc3ccccc32)c1,,23.1 µM (active)
Cc1nn(Cc2ccc(Cl)c(Cl)c2)c(C)c1NC(=O)c1cc(C2CC2)on1,2.15%,
O=C(OCC(=O)N1CCCC1)c1ccco1,2.73%,
CCCCNc1c(-c2cccc(Sc3ccc(OC)cc3)c2)nc2ccccn12,-5.54%,
COc1ccc(-c2c(C#Cc3ccsc3)c3cc(-c4ccc(CN5CCOCC5)cc4)ccc3n2C)cc1,0.314%,
O=C(NCCC(=O)N1O[C@@H]2C=C[C@H]1C2)OCC1c2ccccc2-c2ccccc21,5.79%,
COC(=O)c1ccc(/C=C/c2c(-c3ccc(OC)cc3)sc3ccccc23)cc1,0.743%,

Structure (SMILES),"activity change, positive = activation",Potency
COC(=O)c1ccc(OC(=O)c2cnccn2)cc1,0.398%,
Cc1occc1C(=O)Nc1cccc(Cn2cccn2)c1,4.11%,
CCN(CC(=O)NC(C)C)C(=O)c1cc(S(=O)(=O)N2CCCCC2)ccc1N1CCCCC1,2.3%,
Oc1ccc(/C=N/Nc2nc(-c3ccccc3F)nc3ccccc23)c(O)c1,-11.4%,
O=C(CN1C(=O)NC2(CCCCCCC2)C1=O)NCc1ccc(F)cc1,1.1%,
O=C(CSc1ccc(-c2ccc(F)cc2)nn1)Nc1ccc2c(c1)OCCO2,0.784%,
Cc1ccc(C(=O)NCC(=O)NC2CC2)cc1,3.52%,
CNC(=O)c1ccc2nc(NC(C)=O)sc2c1,,18.4 µM (active)
Cc1ccc(C(=O)NC2CCCC(C)C2C)cc1S(=O)(=O)N1CCCCC1 (stereo not drawn),,18.3 µM (active)
Cc1nc2ccc(NC(=O)c3cccc(S(=O)(=O)N4CCOCC4)c3)cc2s1,-6.82%,
CC(=O)c1c(OCC(=O)N(C)C2CCCCC2)ccc2c(C)cc(=O)oc12,3.2%,
O=C(NCc1ccc2c(c1)OCO2)c1cc([N+](=O)[O-])ccc1N1CCOCC1,-2.21%,
COc1ccc(C)cc1NC(=O)CSc1cccc[n+]1[O-],5.29%,
COc1cc2ccccc2cc1C(=O)Nc1ccc(NC(=O)c2cccs2)cc1,-6.8%,
NS(=O)(=O)c1ccc(CNC(=S)NC(=O)c2ccco2)cc1,2.68%,
CS(=O)(=O)N1CCN(c2cccc(Cl)n2)CC1,0.407%,
CCOC(=O)c1ccc(NC(=O)CNC(=O)c2ccco2)cc1,-0.116%,
CCN(CC)S(=O)(=O)c1ccc(C)c(NC(=O)COc2ccc(Br)cc2Cl)c1,8.73%,
COc1ccc(/C=N/OCC(=O)N(Cc2ccccc2)c2ccccc2C(=O)O)cc1,1.68%,
C1=C(CCNc2ncnc3c2cnn3-c2ccccc2)CCCC1,,2.31 µM (active)
O=C(OCC(=O)N1CCCCCC1)c1ccc(Br)c(S(=O)(=O)N2CCOCC2)c1,-3.75%,
O=c1c2ccccc2ncn1/N=C/c1ccccc1,,3.66 µM (active)
CC(=O)Nc1ccc(/C=C/C(=O)c2ccccc2)cc1,,16.4 µM (active)
Cc1ccccc1-n1c(C)cc(/C=C2\NC(=O)NC2=O)c1C,,14.6 µM (active)
CCOC(=O)C1=CN(Cc2ccc(Br)cc2)S(=O)(=O)N(C)C1C (stereo not drawn),8.95%,
COc1ccc(C(=O)C(C)OC(=O)c2cccc(S(=O)(=O)Nc3c(C)n(C)n(-c4ccccc4)c3=O)c2)cc1 (stereo not drawn),1.17%,
